This is an account of results in PubChem BioAssay AID504832 (National Center for Advancing Translational Sciences (NCATS), 2011).

Among all 310,000 compounds or so, about 18,000 (5.8%) were called active. Not shown: some 22% with an inconclusive outcome. Calls come from the whole dose curve; as a rule, active = well fitted inhibition curve with a large enough effect; inconclusive = small, poorly fitted or top-dose-only effect, or another doubt; inactive = no such curve, though single readings can be large or run the other way. The list comes from a sample in which actives are over-represented; it also holds similar structures and randomly drawn compounds.
% is set by controls: 0 for no effect and ±100 for the full control effect; potency is the fitted concentration of half-maximal effect.

A short description of the experiment: Primary qHTS for delayed death inhibitors of the malarial parasite plastid, 48 hour incubation. The note with it: P. falciparum luciferase growth in erythrocytes; series mostly up to 28.7 µM; activity change, negative = inhibition: at the top concentration. From the text:
The goal of this screen is to discover new antimalarial compounds that act by inhibiting the development of the apicoplast in the malarial parasite Plasmodium falciparum. The biochemical processes that make this organelle essential for erythrocytic stage parasites are not well understood. However, antibiotics such as azithromycin and tetracycline, which target the apicoplast translational machinery, have a potent antimalarial effect.
We have developed a cell-based assay that measures parasite growth based on the expression of an integrated copy of a firefly luciferase reporter. To detect small molecules that cause this "delayed death" phenotype, erythrocytes infected with the luciferase-expressing parasites were incubated with compounds for either one or two generations, corresponding to 48 and 96 hours, respectively. Compounds that inhibit parasite growth in the second generation, but not the first, should be enriched in antimalarials that target the apicoplast. Growth inhibition is detected by a decrease in luciferase activity.
Assay Provider: David Fidock and Eric Ekland, Columbia University
Keywords: NIH Roadmap, MLPCN, MLI, MLSMR, qHTS, NCGC, qHTS, malaria, luciferase, viability
Four microliters of culture medium (RPMI 1640 with 0.5% w/v Albumax (GIBCO), 24 mM sodium bicarbonate and 10 ug/mL gentamycin) were dispensed by a Multi-drop Combi into white solid 1536-well plates (Grenier) and 23 nL compound was added by a pin tool. Four microliters of infected erythrocytes (2% hematocrit, 0.1% parasitemia final concentration) in culture medium were dispensed and the plates incubated for 48 hours at 37 C in 5% CO2. Two microliters of luciferase detection reagent was added and luminescence was detected by a ViewLux (PerkinElmer) reader.
Turning to `CCc1ccc(-c2cc(C(=O)NN3CCN(C)CC3)c3ccccc3n2)cc1`, the “activity change, negative = inhibition” value was -61.6% (inactive). For the molecule `CCN(CC)CCC(c1ccc2c(c1)OCO2)c1c(OC)cc(OC)c2c(-c3ccccc3)cc(=O)oc12` (centres undefined), the Potency was 9.28 µM (active). As to `CCN(CC)c1ccc2c(Nc3ccccc3)c(C=O)c(=O)oc2c1`, the “activity change, negative = inhibition” value is -2.73% (inactive). `Cc1cc(OCc2cc(C(=O)NCc3cc(C(C)C)no3)no2)cc(C)c1Cl`: the “activity change, negative = inhibition” value was 70.9% (inactive).

For the molecule `COC(=O)c1ccc(CN2CCN(CCCc3ccccc3)C(CCO)C2)cc1` (centres undefined), the “activity change, negative = inhibition” value was -11% (inactive). Consider `CCCCN(C(=O)CCNC(=O)NC12CC3CC(CC(C3)C1)C2)c1c(N)n(CCCC)c(=O)[nH]c1=O`, for which the Potency was 13.1 µM (active). For `O=C(COc1ccc2c3c(c(=O)oc2c1)CCCC3)NCC(O)c1ccccc1` (centres undefined), the “activity change, negative = inhibition” value was 0.369% (inactive).

Turning to `O=C(CN(Cc1ccc(Br)cc1)S(=O)(=O)c1ccccc1)NCc1ccncc1`, the “activity change, negative = inhibition” value was -5.45% (inactive).

Consider `COc1cc2c(cc1NC(=O)CN1CCN(S(=O)(=O)c3ccc(F)cc3)CC1)oc1ccccc12`, for which the Potency was 10.4 µM (active). Turning to `CCCCn1c(N)c(N(CCOC)C(=O)c2sc3ccccc3c2Cl)c(=O)[nH]c1=O`, the “activity change, negative = inhibition” value is 4.94% (inactive).

`Cc1cc(-c2ccc(S(=O)(=O)N3CCc4ccccc4C3)s2)on1`: the “activity change, negative = inhibition” value is 0.317% (inactive). Consider `Cc1cccc(NC(=O)c2ccc([N+](=O)[O-])o2)c1`, for which the Potency is 13.1 µM (active).

`O=S(=O)(NC1CCCCC1N1CCC(O)CC1)c1ccc(Cl)cc1` (centres undefined): the “activity change, negative = inhibition” value is 19.7% (inactive). The same measure, in the same setting: the value for `COc1ccccc1C1=CC(=O)C[C@H](c2ccc(F)cc2)C1` was -28.2% (inactive). For the molecule `COc1ccc(OC)c(NC(=O)c2cccc(S(=O)(=O)N3CCN(C(C)=O)CC3)c2)c1`, the “activity change, negative = inhibition” value is -22.4% (inactive). For the molecule `c1ccc(CCn2nnnc2CN2CCN(C3CCCC3)CC2)cc1`, the “activity change, negative = inhibition” value is 16.5% (inactive).

`COCCn1c(SCC(=O)Nc2ccccc2F)nc2c(c1=O)SCC2`: the “activity change, negative = inhibition” value was -12.9% (inactive).

As for `COc1cccc(NC(=O)C/C(C)=N/NC(=O)C2CCCCC2)c1`, the “activity change, negative = inhibition” value is 7.61% (inactive). Take `CCN(CC(=O)Nc1ccc(S(=O)(=O)N2CCCC2)cc1)CC(=O)Nc1cccc(OC)c1`: the “activity change, negative = inhibition” value was -15.8% (inactive). Regarding `Nc1ccn(C2CC(O)C(CO)O2)c(=O)n1` (centres undefined), the “activity change, negative = inhibition” value is 24.6% (inactive).

For the molecule `Cc1cc(Br)ccc1NC(=O)c1sc2ncn(CC(=O)N3CCN(c4ccccn4)CC3)c(=O)c2c1C`, the “activity change, negative = inhibition” value was -1.69% (inactive). `Nc1nc(SCC(=O)Nc2cc(C(F)(F)F)ccc2Cl)[nH]c(=O)c1NC(=O)c1ccco1`: the “activity change, negative = inhibition” value was 42% (inactive). On to `CCOc1ccc(NC(=O)CCC(=O)n2nc(C)cc2C)cc1`, for which the “activity change, negative = inhibition” value is 11.4% (inactive). In the case of `O=C(Nc1ccc(C(F)(F)F)cc1)c1cccc(-n2cnnn2)c1`, the Potency was 10.4 µM (active). With `O=C(Nc1c2c(nn1-c1cccc(Cl)c1)CS(=O)(=O)C2)c1cccs1`, the “activity change, negative = inhibition” value is -0.404% (inactive). Turning to `CC(OC(=O)C1CC(=O)N(Cc2ccccc2)C1)C(=O)Nc1ccccc1[N+](=O)[O-]` (centres undefined), the “activity change, negative = inhibition” value is 1.87% (inactive). In the case of `CCCc1ccc(OCCNC(=O)c2ccccc2Br)cc1`, the “activity change, negative = inhibition” value was -24.5% (inactive).

`O=C(Nc1ccccn1)C1CCN(S(=O)(=O)c2ccc3c(c2)OCCO3)CC1`: the “activity change, negative = inhibition” value was 114% (inactive). On the same count and under the same terms, the value for `O=C(Nc1ccc(S(=O)(=O)Nc2ccccn2)cc1)c1ccccc1` was 16.3% (inactive); that for `CC(=O)Nc1ccc(NC(=O)COc2ccc(-c3ccccc3)cc2)cc1` was 4.83% (inactive). For the molecule `CCOC(=O)c1cc2c(=O)n3ccccc3nc2n(CC(C)C)c1=NC(=O)c1c(-c2c(F)cccc2Cl)noc1C`, the Potency was 2.33 µM (active).

For the molecule `CCCC(=O)N(CCN1CCOCC1)c1nc2ccc(OCC)cc2s1`, the “activity change, negative = inhibition” value was 15.6% (inactive). `COc1ccc(-n2c(O)c(C=NCC(c3ccco3)N3CCCC3)c3ccccc3c2=O)cc1OC` (centres undefined): the Potency was 9.28 µM (active). Consider `COc1ccc(-n2cc(CN(C)Cc3n[nH]c(=O)[nH]3)c(-c3cccc(F)c3)n2)cc1`, for which the “activity change, negative = inhibition” value is -3.86% (inactive). Consider `CCOc1ccccc1NC(=O)CCS(=O)(=O)c1cccc2nsnc12`, for which the “activity change, negative = inhibition” value was 1.11% (inactive). Consider `CCCCn1c(N)c(N(Cc2ccccc2OC)C(=O)COc2cc(C)ccc2Cl)c(=O)[nH]c1=O`, for which the “activity change, negative = inhibition” value is -29.8% (inactive). `O=C(NCc1ccco1)c1nc(-c2ccccc2)n(-c2ccccc2)n1`: the “activity change, negative = inhibition” value was 5.98% (inactive). With `CCC(=O)NC(=S)Nc1ccc(NC(=O)c2ccco2)c(Cl)c1`, the “activity change, negative = inhibition” value is 10.8% (inactive). Take `O=C(CCN1C(=O)[C@@H]2Cc3ccccc3CN2C1=O)NCc1ccccc1`: the “activity change, negative = inhibition” value is 8.13% (inactive). `Cc1ccc(C(=O)N2CC(=O)Nc3ccc(F)cc3C2c2ccc(F)cc2)cc1` (centres undefined): the “activity change, negative = inhibition” value was -27.6% (inactive). For `CCCc1cc(=O)oc2c(C)c(OCC(=O)NCc3ccccn3)ccc12`, the “activity change, negative = inhibition” value is 4.08% (inactive). In the case of `COc1ccc(OCCn2ccnc2C)cc1`, the “activity change, negative = inhibition” value is 10.7% (inactive). The same measure, in the same setting: the value for `O=C(CC(c1ccccc1)c1cc(Cl)ccc1O)NCCN1CCOCC1` (centres undefined) was 47.7% (inactive). With `Cc1ccc(CS(=O)Cc2ccc(C(=O)N3CCOCC3)o2)cc1` (centres undefined), the “activity change, negative = inhibition” value was 3.7% (inactive). Regarding `O=C(Nc1ccc(S(=O)(=O)N2CCCCC2)cc1)C1CC(=O)N(c2ccc(F)cc2)C1` (centres undefined), the Potency was 5.22 µM (active).

In the case of `CC1(C)O[C@@H]2[C@H](O1)[C@@H](CO)O[C@H]2n1c(N2CCCCC2)nc2c(N)ncnc21`, the “activity change, negative = inhibition” value is -1.31% (inactive). With `COc1ccc(/C=N/Nc2nc(-c3ccc(C)cc3)c(C#N)c(=O)[nH]2)cc1`, the “activity change, negative = inhibition” value is -6.4% (inactive). For `O=C(COc1cccc2ccccc12)Nc1cc(S(=O)(=O)N2CCOCC2)ccc1N1CCOCC1`, the Potency is 11.7 µM (active).

On to `COc1cc(NC(=O)c2cccnc2SC)cc(OC)c1`, for which the “activity change, negative = inhibition” value is -7.95% (inactive).
